Among all 290,000 compounds or so, about 3,000 (1%) were called active. No stated cut-off is given here; in the data, active means inhibition mostly above about 36% (no sharp cut-off); inactive means mostly below about 34%. Many of the other results were omitted from the sample, so actives are more common in it than they were.
Each compound was assayed against T1, Nucleotide-binding oligomerization domain-containing protein 1, Homo sapiens (UniProt Q9Y239) (assay: NOD1 signaling inhibitors, primary screen, cell-based, luminescence, uHTS (AID 1578)).
T1 sequence (whole entry): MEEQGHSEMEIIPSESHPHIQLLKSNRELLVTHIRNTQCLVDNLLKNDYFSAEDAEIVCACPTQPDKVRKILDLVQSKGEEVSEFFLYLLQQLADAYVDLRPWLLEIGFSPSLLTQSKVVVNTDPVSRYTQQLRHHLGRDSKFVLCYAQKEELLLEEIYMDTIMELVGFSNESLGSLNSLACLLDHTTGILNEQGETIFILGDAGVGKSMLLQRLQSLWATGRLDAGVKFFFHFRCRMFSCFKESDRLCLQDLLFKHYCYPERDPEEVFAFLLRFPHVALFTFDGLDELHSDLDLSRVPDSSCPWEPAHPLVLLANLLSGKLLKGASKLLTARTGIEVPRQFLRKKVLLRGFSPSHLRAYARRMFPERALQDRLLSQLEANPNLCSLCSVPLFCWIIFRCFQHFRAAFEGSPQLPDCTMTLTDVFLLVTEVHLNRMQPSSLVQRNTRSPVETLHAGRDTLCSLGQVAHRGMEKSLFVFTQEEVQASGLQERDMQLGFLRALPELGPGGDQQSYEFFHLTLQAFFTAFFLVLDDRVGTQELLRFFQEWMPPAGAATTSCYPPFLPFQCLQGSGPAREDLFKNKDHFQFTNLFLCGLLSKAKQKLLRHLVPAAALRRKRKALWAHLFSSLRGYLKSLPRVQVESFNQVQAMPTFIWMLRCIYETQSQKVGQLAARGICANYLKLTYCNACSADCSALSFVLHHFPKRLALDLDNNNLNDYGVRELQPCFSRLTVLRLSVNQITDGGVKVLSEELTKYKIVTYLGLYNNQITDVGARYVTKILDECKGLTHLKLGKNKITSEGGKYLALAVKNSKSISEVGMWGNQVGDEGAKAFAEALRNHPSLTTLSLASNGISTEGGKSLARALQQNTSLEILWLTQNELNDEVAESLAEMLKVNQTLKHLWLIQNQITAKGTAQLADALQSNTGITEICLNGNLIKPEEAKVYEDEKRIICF

outcome, active:
O=c1cc(-c2ccccc2Cl)oc2c([N+](=O)[O-])c(O)cc(O)c12
O=C(CSc1nc2nc(-c3cccs3)cc(C(F)(F)F)c2c(=O)[nH]1)Nc1c(F)c(F)c(F)c(F)c1F
Cc1ccc(C)c(NC(=O)CSc2nc3nc(-c4cccs4)cc(C(F)(F)F)c3c(=O)[nH]2)c1
O=C(CSc1nc2nc(-c3cccs3)cc(C(F)(F)F)c2c(=O)[nH]1)Nc1ccc(F)c(F)c1
CCOc1ccccc1NC(=O)CSc1nc2nc(-c3cccs3)cc(C(F)(F)F)c2c(=O)[nH]1
COc1ccc(-c2c(C(F)(F)F)[nH]n3c(=O)cc(-c4ccccc4)nc23)cc1
O=c1cc(-c2ccccc2)nc2c(-c3ccccc3)c(C(F)(F)F)[nH]n12
CC(C)CC(=O)/C=C/n1c(=S)oc2ccccc21
CC(=O)/C=C/n1c(=S)oc2ccccc21
CCOC(=O)N1CCN(C(=O)C2CCCN(Cc3nc(-c4ccc(Cl)cc4)oc3C)C2)CC1 (configuration not stated)
CC(=O)c1c(C)[nH]c(C(=O)OCC(=O)Nc2sc3c(c2C#N)CCCC3)c1C
COc1ccccc1Nc1nc(-c2sc(NC(=O)c3ccco3)nc2C)cs1
Br.CC(=O)Nc1nc(C)c(-c2csc(Nc3ccc(O)cc3)n2)s1
CC[C@H]1CN2CCc3cc(OC)c(OC)cc3[C@@H]2C[C@@H]1C[C@H]1NCCc2cc(OC)c(OC)cc21.Cl
O=C(NC(=S)N1CCN(c2ccc(C(F)(F)F)cc2[N+](=O)[O-])CC1)c1cccs1
O=C(NC(=S)N1CCN(c2ccc(Cl)cc2[N+](=O)[O-])CC1)c1cccs1
O=C(c1ccc2c(c1)CCN2S(=O)(=O)c1ccccc1)N1CCN(c2ccc(F)cc2)CC1
COc1ccc(C2CC(c3cccs3)=NN2C(=O)CCl)cc1OC (configuration not stated)
COc1cc(C2CC(c3cccs3)=NN2C(=O)CCl)ccc1OC(F)F (configuration not stated)
O=C(COc1ccc(C(=O)c2ccccc2)cc1)Nc1cccnc1
Cc1ccc(-n2ncc(Br)c(Br)c2=O)cc1
COc1cc(OC)nc(-n2ncc(Br)c(Br)c2=O)n1
Cc1cccc(/C=C(\c2nc3ccccc3[nH]2)S(=O)(=O)c2ccccc2)c1
CC(C)c1ccc(/C=C(\c2nc3ccccc3[nH]2)S(=O)(=O)c2ccccc2)cc1
O=S(=O)(/C(=C/c1ccc(C(F)(F)F)cc1)c1nc2ccccc2[nH]1)c1ccccc1
Cc1ccc(Cc2cnc(N3C(=N)SC(c4ccccc4)C3=O)s2)cc1 (configuration not stated)
N=C1SC(c2ccccc2)C(=O)N1c1ncc(Cc2ccccc2)s1 (configuration not stated)
N=C1SC(c2ccccc2)C(=O)N1c1ncc(Cc2ccccc2Cl)s1 (configuration not stated)
CCOc1ccc2nc(SCc3ccc(CC(=O)O)cc3)c(C#N)cc2c1
Cc1nc2ccc(NS(=O)(=O)c3c(C)c(C)cc(C)c3C)cc2s1
CSc1nc2ccc(NS(=O)(=O)c3ccc4c(c3)OCCO4)cc2s1
Cc1nc2ccc(NS(=O)(=O)c3ccc4c(c3)OCCO4)cc2s1
O=C(CCl)Nc1cc(SCC(O)CO)cc([N+](=O)[O-])c1 (configuration not stated)
O=C(Nc1ccc(S(=O)(=O)N2CCOCC2)cc1)c1ccc(CN2CCc3ccccc3C2)cc1
Cc1ccc(S(=O)(=O)Nc2cccc3cccnc23)c([N+](=O)[O-])c1
CC(=O)c1cccc(Nc2ncnc3ccc(Br)cc23)c1
Cc1ccc(C(=O)NC2CCCc3c2cnn3-c2ccc(F)cc2F)cn1 (configuration not stated)
CN(c1ccccc1)S(=O)(=O)c1ccc(C(=O)Nc2nnc(-c3ccc(F)cc3)o2)cc1
CC(C)(C)c1ccc(-c2noc(CCC(=O)Nc3cccnc3)n2)cc1
CC(/C=C/c1ccccc1)=N/NC(=O)c1cc([N+](=O)[O-])cc([N+](=O)[O-])c1
Cc1ccc(S(=O)(=O)Nc2ccccc2C(=O)Nc2nc(-c3ccc(F)cc3)cs2)cc1
N=C1SCC(=O)N1c1ncc(Cc2ccc(F)cc2)s1
Br.CCCCCCCCCn1c2c(c(=N)c3c1CCC3)CCC2
CCOc1ccc(S(=O)(=O)Nc2cnc3ccccc3c2)cc1
Cc1ccc(NC(=O)C2CCCN(c3ncnc4c3nc3n4CCCCC3)C2)nc1 (configuration not stated)
O=C(Oc1c(-c2ccccc2)c(=O)n2c3c(cccc13)CC2)c1ccc(Cl)cc1
Cc1c(C(=O)Nc2nonc2-c2ccc(F)cc2)oc2ccc(F)cc12
Cc1ccc(OCC(=O)c2cc(C)n(Cc3ccco3)c2C)c([N+](=O)[O-])n1
CC1Cc2ccccc2N1S(=O)(=O)c1cccc(C(=O)N2CCN(c3ncccn3)CC2)c1 (configuration not stated)
Cc1ncoc1C(=O)NC1CCCc2c1cnn2-c1ccc(C(C)(C)C)cc1 (configuration not stated)
Cc1c([N+](=O)[O-])c2ccc(O)cc2n1-c1ccccc1
O=C(CSc1n[nH]c(-c2ccccn2)n1)Nc1cccc(Cl)c1
COc1cc(/C=C/c2ccc3cccc(O)c3n2)ccc1O
Cc1[nH]n(-c2ccccc2)c(=O)c1/C=N/NC(=O)c1cccc([N+](=O)[O-])c1
O=C(OCn1ncc(Br)c(Br)c1=O)c1ccc(F)cc1
Cc1cc(N2CCOCC2)c2c(N)c(Br)cc(C)c2n1
O=C(/C=C/c1ccco1)Oc1cc(Br)cc(/C=N/NC(=O)c2ccccc2O)c1
O=C(Nc1nnc(-c2cccs2)o1)c1cccc(Oc2ccccc2)c1
COc1cc(NS(=O)(=O)c2ccc3ccccc3c2)c2ncccc2c1
Cc1cc(Cl)c(S(=O)(=O)N2CCN(c3ccc(F)cc3)CC2)cc1OCC(=O)NC1CCCCC1
O=C(Nc1ccc(N2CCN(c3ncccc3C(F)(F)F)CC2)nc1)c1cccs1
O=S(=O)(Nc1nc2ccccc2nc1N1CCN(c2ccccc2F)CC1)c1ccc(Cl)cc1
N#CC1=C(SCC(=O)NC23CC4CC(CC(C4)C2)C3)NC(=O)C(C#N)C12CCCCC2 (configuration not stated)
COc1ccc2cc3c(N)nn(C(=O)Cc4ccccc4OC)c3nc2c1
C(=N\Nc1nc(-c2ccccn2)nc2ccccc12)/c1ccccc1
Cn1c(/C=C/c2ccc(Cl)cc2Cl)c([N+](=O)[O-])c(=O)n(C)c1=O
Cc1cc(Br)ccc1NC(=O)c1cnc(N2CCN(c3ccccn3)CC2)c2ccccc12
Cn1cnnc1Sc1ccc(/C=C/C(=O)c2ccc(O)cc2)cc1[N+](=O)[O-]
O=C(Nc1nnc(SCc2ccc(F)cc2)s1)c1ccccn1
CCCCn1c(SCC(=O)Nc2nnc(CC)s2)nc2c1c(=O)n(C)c(=O)n2C
COc1ccccc1C(=O)Nc1nc2ccccc2s1
N#C/C(=C\C=C\c1ccccc1[N+](=O)[O-])C(=O)NC1CCCCC1
Cc1nn(Cc2ccc(Cl)cc2)c(C)c1NC(=O)c1noc2c1CCc1ccccc1-2
CCc1nnc(NC(=O)c2nc(S(=O)(=O)Cc3ccc(C)cc3)ncc2Cl)s1
COc1ccccc1N1CCN(C(=O)C2CCCN(S(=O)(=O)c3ccc4c(c3)oc(=O)n4C)C2)CC1 (configuration not stated)
COC(=O)c1ccc2c(c1)C(C)(C)C(/C=C/c1ccc(O)cc1)=[N+]2C.[I-]
Cc1ccc(-n2nc3c(=O)n(CC(=O)NC(C)CCc4ccccc4)nc(C)c3c2C)cc1 (configuration not stated)
Cc1nc2ccccc2c(C)c1C(=O)c1ccc(F)cc1.Cl
CC1CCCCN1c1ncnc(N)c1[N+](=O)[O-] (configuration not stated)
Cc1ccc(S(=O)(=O)c2ncccc2[N+](=O)[O-])cc1
O=C(c1cc(COc2cccc3cnccc23)on1)N1CCC(c2ccccc2Cl)C1 (configuration not stated)
O=C(Nc1ccc(Cl)c(Cl)c1)Nc1ccc(Br)cc1F
O=C(CSc1nnnn1C1CC2CCC1C2)Nc1ccnc2ccccc12 (configuration not stated)
c1ccc2c(c1)ncn2-c1ccc(-c2ccnc(-c3ccncc3)n2)cc1
Cc1cc(C(=O)CCl)c(C)n1CCc1ccc(F)cc1
Cc1ccc(S(=O)(=O)Nc2nc3ccccc3nc2Nc2cccc(S(=O)(=O)N3CCCC3)c2)cc1
Br.CCCCCCCCCCn1ccc(=N)cc1
Cn1cc([N+](=O)[O-])c(C(=O)Nc2nc(-c3ccc(Cl)cc3)cs2)n1
Cc1cccc(-c2nnc(NC(=O)c3ccc(Cl)cc3)o2)c1
COc1ccc(OC)c(NC(=O)CSc2ncnc3c2cnn3-c2ccccc2Cl)c1
Cc1cc(C)c(C)c(S(=O)(=O)N2CCN(c3ncnc4sc(C)c(C)c34)CC2)c1C
Cc1sc2ncnc(Sc3nnnn3-c3ccc(Cl)cc3)c2c1C
CC(NC(=O)OCc1ccccc1)C(=O)Oc1cc2oc(=O)cc(-c3ccccc3)c2cc1Cl (configuration not stated)
Cc1ccc(-c2csc3ncnc(Sc4nnc(CN5CCCCCC5=O)o4)c23)cc1
Cc1cccc(N(Cc2cc(=O)[nH]c3ccccc23)C(=O)CCl)c1
O=C(CN1C(=O)c2ccccc2S1(=O)=O)c1ccc2c(c1)OCCCO2
OCCCNc1cc(-c2ccnc(Nc3cccc(Cl)c3)n2)ccn1
COC(=O)CCn1nnc(-c2ccc(C(C)C)cc2)n1
Cc1c(C(C)NC(=O)c2cc(COc3cccc4cnccc34)on2)cnn1C (configuration not stated)
Cc1ccccc1-c1cc(C(=O)Nc2sc(C(=O)OC(C)C)c(C)c2C#N)c2ccccc2n1
Cc1cccc(-n2c(SCC(=O)N3CCC(C(=O)O)CC3)nc3ccccc3c2=O)c1C
CCn1nc(C)c(NC(=O)/C=C/c2ccc(OC)c(COc3ccc(Br)cc3)c2)c1C

From the GenesisPotency data set
